High-throughput results deposited in PubChem BioAssay by several laboratories.
HSP90 inh – HSP90 refolding inhibition in rabbit reticulocyte lysate; luciferase refolding luminescence, 3 h; inhibition, % at 5.6 µM; 290,000 compounds, 0.91% hits; AID 1789;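 active means inhibition above the screen-wide mean plus 3 SD, computed separately per campaign, cut at about 16% in these data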;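 further: 0% = DMSO wells and 100% = 60 µM geldanamycin wells; inhibitors lower the luminescence because luciferase stays unfolded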
PG9 Ab binder – binds the HIV-1 gp120 antibody PG9; 360,000 compounds, 0.43% hits; TR-FRET gp120-PG9 antibody binding; AID 624416; inhibition, % at 6.7 µM; in the data active means inhibition above about 8.5%
AI-2 QS modul – Vibrio harveyi AI-2 quorum sensing modulation | 300,000 compounds, 0.4% hits | AID 2094 | activity change, % at 7.5 µM | Vibrio harveyi JMH597 AI-2 luminescence/OD600 ratio, 9 h; stronger effect = lower value; strain lacks LuxN and CqsS sensors; 0 = neutral-control median; in the data active means activity change below about -75%, passing the limit was not always enough; inconclusive means no clear call, values can overlap the other calls;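 further: luminescence divided by OD600 gain over 9 h not by final OD600 alone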
GAA850 FXN act – increases GAA850 frataxin promoter reporter activity. 360,000 compounds, 0.56% hits. activation, % at 6 µM. HEK293 lucGAA850 FXN promoter luciferase reporter, 24 h; percent of 10 µM SAHA response;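 active means activation above the average of all compounds screened plus 3 SD, cutoff fixed separately per campaign, cut at about 7.5% in these data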;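 further: 0% = DMSO wells and 100% = 10 µM SAHA wells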
HSF1 inhib – HSF1 inhibition. 300,000 compounds, 0.77% hits. NIH3T3-HGL HSE-luciferase, MG132-induced, luminescence 8 h; stronger effect = lower value. activity change, negative = inhibition, % at 7.5 µM (by protocol). AID 2098;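 active means more than half of replicate wells show activity change below -50%, luminescence cut by over half; inconclusive means some wells, but at most half, below -50%; inactive means no replicate well below -50%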;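 further: luciferase reports HSF-1 transcriptional activity via heat shock element; 0% = median of DMSO wells and -100% = zero luminescence signal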
SMARCA2 activ – increases SMARCA2 function in MMTV reporter cells | MG213 cells, MMTV-luciferase reporter, dexamethasone, overnight | activation, % at 9.1 µM | 370,000 compounds, 1% hits | AID 652017; in the data active means activation above about 7.8%;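 further: 0% = vehicle wells and 100% = reference activator wells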
An asterisk follows results filed as active; i = inactive; ? = inconclusive; nt = no result given. Rows were chosen to be rich in hits. Some 3.4% of all compounds tested hit in one or more screens of this group.

SMILES	HSP90 inh	PG9 Ab binder	AI-2 QS modul	GAA850 FXN act	HSF1 inhib	SMARCA2 activ
CC1CCN(S(=O)(=O)c2ccc3c(c2)c(=O)c(C(=O)NCc2ccco2)cn3C)CC1	4	-1	29	0	5	-2
COC(=O)[C@]12C[C@H](CC(=O)NCc3cccc(C(F)(F)F)c3)C(=O)N(CCc3ccc(OC)c(OC)c3)C1=C[C@H](C(C)C)O[C@@H]2C1CC1	nt	nt	nt	nt	nt	-3
CCC1=CC(c2ccccc2)n2ncnc2N1 (stereo unspecified)	nt	0	6	0	-84*	2
CCCCn1c(=O)[nH]c(=O)c2c1nc(Cn1ncc(Cl)c(Cl)c1=O)n2CCC	4	0	11	-11	-93*	-10
CN1[C@@H](Cc2ccccc2)COc2cccc(N3CCCC3)c2S1(=O)=O	nt	nt	nt	nt	nt	5
O=C(NN=Cc1ccccc1O)C(=O)Nc1ccc(F)cc1	nt	2	nt	nt	nt	-6
Cc1cc(=O)oc2c(C)c(OC(C)C(=O)NCCCN3CCOCC3)ccc12 (stereo unspecified)	2	-2	15	-1	-69*	1
Cc1c(S(=O)(=O)N2CCN(c3cccc(C(F)(F)F)c3)CC2)c(=O)n(C)c(=O)n1C	2	0	44	-1	-3	-3
Cc1nc2ccc(NC(=O)c3ccc(F)cc3F)cc2c(=O)[nH]1	nt	nt	nt	nt	nt	1
Cc1cccc(C(=O)NC(=S)NNC(=O)c2ccccc2Cl)c1	0	-1	22	0	-86*	2
Cc1ccc(C(=O)CNc2ccc(C)c(Cl)c2)cc1	0	2	40	4	4	3
COc1ccnc(CS(=O)c2nc3ccc(OC(F)F)cc3[nH]2)c1OC (stereo unspecified)	nt	nt	nt	nt	nt	-5
CCN1CCc2c(sc(NC(=O)c3cc4ccccc4cc3OC)c2C(N)=O)C1	-2	0	9	0	-51*	3
CCOC(=O)CCCNC(=O)OC1CC2CC1[C@H]1CCCCN1[C@H]2Cc1ccccc1 (stereo partly specified)	nt	nt	nt	nt	nt	-2
CC1(C)CC(=O)C=C(Nc2ccc(Br)cc2F)C1	1	0	27	0	-64*	-3
CCOC(=O)c1c(NC(=O)c2ccccc2)sc2c(O)c(CN(CC)CC)ccc12	-1	1	-5	0	-73*	-4
CC(C)C[C@H]1COc2cc(NCCO)ccc2S(=O)(=O)N1	nt	0	nt	nt	nt	3
CCOC(=O)c1cnn(-c2ccccn2)c1N	-4	-1	1	2	4	7.9*
O=C(CSc1nnc(NC(=O)c2ccccc2Cl)s1)Nc1ccc2c(c1)oc1ccccc12	-7	0	44	nt	-7	11*
CCOCC(=O)Nc1nc2ccc(OC)cc2s1	3	-4	14	1	25	7
CCOc1ccc(CCN2C(=O)C(=O)N([C@@H](Cc3ccccc3)CN3CCC[C@H]3CN3C(=O)C(=O)NC[C@@H]3Cc3ccccc3)C[C@@H]2CC(C)C)cc1	nt	-1	nt	nt	nt	-2
N#CC1=C(N)C(C#N)(C#N)C(c2cccnc2)C2CC(c3ccccc3)CC=C12 (stereo unspecified)	0	nt	25	-8	-55*	nt
CC(C)NS(=O)(=O)c1ccc(OCC(=O)N2CCCC2)c(Cl)c1	-2	-1	23	0	-53*	-1
COc1ccc([C@H](C#Cc2ccccc2)CC(=O)O)cc1OC1CCCC1	nt	nt	nt	nt	nt	-1
COc1ccc(/C=N/N2CCOCC2)cc1COc1ccc(Cl)cc1	1	-2	3	4	-1	7.9*
SMILES	HSP90 inh	PG9 Ab binder	AI-2 QS modul	GAA850 FXN act	HSF1 inhib	SMARCA2 activ
NC(=O)C(c1ccccc1)(c1ccccc1)[C@@H]1CCN(CCc2ccc3c(c2)CCO3)C1	nt	nt	nt	nt	nt	-3
COc1ccc(N=Cc2sc3ccccc3c2Cl)cc1	1	-2	8	0	?	2
NS(=O)(=O)c1ccc(CCn2c(=S)[nH]c3ccc(F)cc3c2=O)cc1	2	37*	51	3	3	-2
CCOc1ccc(-n2nnnc2-c2nc3ccccc3s2)cc1	12	4	14	-4	-57*	-2
CCN1CCN(c2ccc(NC(=O)c3ccco3)cc2Cl)CC1	-7	-1	19	3	8	3
CCN(c1ccc(OC)cc1)c1ncnc2nc[nH]c12	-1	1	4	-8	-64*	-2
Cc1cccc(NC(=O)C2SC(=Nc3c(C)cccc3C)C(C(=O)N3CCOCC3)=C2N)c1 (stereo unspecified)	1	0	6	-3	-72*	0
CCCC(=O)Nc1ccc(N2CCN(S(C)(=O)=O)CC2)cc1	-6	-1	i	-1	nt	8.4*
Cc1cc(S(=O)(=O)N2CCCC2)ccc1OCC(=O)NCc1ccccc1	4	-1	-20	-2	-77*	-1
Nc1ncnc2c1ncn2[C@@H]1O[C@H](CO)[C@@H](O)[C@H]1O	-1	2	1	0	-6	0
CCOC(=O)/C(C#N)=C/c1cc(C)n(-c2ccc(C)cc2)c1C	13	2	7	2	-5	0
CC(=O)O[C@@H]1C=C[C@@H](C#Cc2ccc(C(C)(C)C)cc2)O[C@@H]1COC(=O)Nc1ccccc1	nt	-2	nt	nt	nt	-7
CCn1c(C(C#N)/C(=N\S(=O)(=O)c2cccs2)c2ccccc2)nc2ccccc21 (stereo unspecified)	-3	-1	17	4	-66*	-4
CC(=O)c1ccc(NC(=O)CSc2nc3[nH]ncc3c(=O)[nH]2)cc1	nt	41*	6	2	-7	-2
O=C(NCCCN1CCOCC1)c1cc(-c2ccc(Cl)c(Cl)c2)on1	-1	1	15	0	0	-5
CCOCCCNC(=O)c1cc(C)nn1-c1ccccc1	-6	1	9	1	-72*	1
NCCNC(=O)Cc1cccc(NC(=O)Cc2ccc(Nc3ncnc4c3ncn4[C@@H]3O[C@H](CO)[C@@H](O)[C@H]3O)cc2)c1	nt	-2	4	10*	-23	-2
COc1cc(C(=O)NCc2ccc(-c3nc4ccccc4o3)cc2)cc(OC)c1OC	4	11*	20	2	-5	-1
Cc1noc(/C=C/c2ccco2)c1S(=O)(=O)N1CCC(C(=O)NCc2ccco2)CC1	6	-4	10	-1	-72*	3
O=C(Nc1ccc(F)cc1)c1ccc(=O)[nH]n1	-2	0	16	1	-71*	0
Cc1[nH]c2ccccc2c1CC(=O)Nc1ccc(Nc2cccnc2)c(-c2ccc(Cl)c(Cl)c2)c1	nt	0	nt	nt	nt	-4
COC(=O)Cc1nnn2c1[C@@H](C)[C@@H](c1ccccc1Br)OC[C@H](C)C2	nt	1	nt	nt	nt	3
Cc1ccc2[nH]cc(CCNC(=O)c3ccco3)c2c1	-5	-1	14	1	-68*	1
COc1ccc(NC(=S)Nc2cc(C)ccn2)c(OC)c1	-1	0	15	7	20	7
COCCNC(=O)CN1C(=O)NC(c2ccccc2)(c2ccccc2)C1=O	-2	-1	-7	1	-11	-1
